Results taken from publication PMC12136788.
Changes are numbered by the printed parent chain. In all, about 24,000 sequences were measured (“enrichment r”: median about 0.99, highest 2% from about 3.7 on). For the sample, the highest values were picked, then their nearest neighbours and some sequences at random.

T1: UNK ZnF1-3 (human, UniProt Q9C0B0 31-174)
T1 sequence: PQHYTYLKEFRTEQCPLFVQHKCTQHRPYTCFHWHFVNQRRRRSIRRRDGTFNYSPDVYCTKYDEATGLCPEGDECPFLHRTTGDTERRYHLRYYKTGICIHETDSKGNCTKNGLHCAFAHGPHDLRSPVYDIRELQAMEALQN

B1: chr15:75216061:75216062:-_ENSG00000178741_ENST00000564811|perfect_dup|motif|central (ssRNA)
RNA: GGGAGUUCUACAGUCCGACGAUCUUUGUCAAGGCCCAGUUCCUCCGGAGUGGAGAUUCCCAGUUCAUUUAAAGUUGGUCGGAGUUCCUGGAUGACAUAGGGGUAGAUUUCCUUAUGAGGUCCUGCUUUGUCCUUAACAACCUCCAACAGAGGAUUGAGCAUCA
B2: chr4:6323411:6323412:-_ENSMUSG00000028245_ENSMUST00000029910|mus_hu|FALSE|FALSE (ssRNA)
RNA: GGGAGUUCUACAGUCCGACGAUCAGAAAAAUAUUUUUAAUGUAGAAAAGAUGAAUAGCUGUAAUGAAAUACAAACCGUUCCUAUACACAGUAAACUUACUAAGAACUGCUAAUCCUUCUCCAGGUUCUUAGAAUCUGGGUACACAACAGAGGAUUGAGCAUCA
B3: chrX:98838459:98838460:+_ENSMUSG00000034160_ENSMUST00000044475|mus_mus|FALSE|FALSE (ssRNA)
RNA: GGGAGUUCUACAGUCCGACGAUCUCCCAAAUUCGAAUAGGCUUCUGCUAGAAGGGGAUUCUGUUUAAUUGCCAAGGUGCUAAAAUGAGCAGAUCUGUCCAGCCUUCGACACUGGAAGUGUAUAGAUGAAAGUAAUAAAAGAACCAACAGAGGAUUGAGCAUCA
B4: chr12:16048344:16048345:+_ENSG00000023734_ENST00000419869|hu_hu|hu_hu_hu_mus_True|8_18 (ssRNA)
RNA: GGGAGUUCUACAGUCCGACGAUCAGAUCGUCCAUAAGUAAUAACCAAAAUCUCUCCUUCAGGAAUAUACUCCAUGCUGCUAACAGACAUAUUAAAAUUCAGAGAUUUCACUUCUGUCAUAGUAGCAUGAUCCCAAAGCCGAACCAACAGAGGAUUGAGCAUCA
B5: chr16:94690093:94690094:+_ENSMUSG00000040785_ENSMUST00000117648|mus_mus|motif|central (ssRNA)
RNA: GGGAGUUCUACAGUCCGACGAUCUGGGACUCCUGUGAGCAGACAGCAUCUUCCCAGGGUAAAAAAAAAAAAUAGCCAAUACGGAUUUAAAAAGUAUUUUAUAAUUGAUUACCAAAAUGUAGAUUAAUUGAAUCAUAAGCACUUCAACAGAGGAUUGAGCAUCA
B6: 109710003_109710123_2987_3pUTR_ENSMUSG00000031924_ENSMUST00000034400|mouse|control|control (ssRNA)
RNA: GGGAGUUCUACAGUCCGACGAUCUUCUGCCUCCCAAGUGCUGGGAUUAAAGAUUUAAAAAAAAAAAAGCAUCCUUUUUAUAUAAUAUAAAAUGACAUUACAUUAUCAGUAGUUCAAAAGAAGCCCUGGGUAUUGACGGAUUUCCAACAGAGGAUUGAGCAUCA
B7: chr16:94690093:94690094:+_ENSMUSG00000040785_ENSMUST00000117648|mus_mus|FALSE|FALSE (ssRNA)
RNA: B5 RNA with G82U, G83A
B8: chr12:42180722:42180723:-_ENSMUSG00000036295_ENSMUST00000043884|mus_hu|mus_mus_mus_hu_True|58_108 (ssRNA)
RNA: GGGAGUUCUACAGUCCGACGAUCCUGUAGGAGCAGAAUCUGUGUGUUAGCUGGCAAUCUGGCUGGGAAAGUUAAAAGCCCUAAAUCAUUACAAUCCACUGUAGAUGCUUCCAUAUAAAUGGAUCUGGGUGUAAACCAAGGCCUCAACAGAGGAUUGAGCAUCA
B9: chr12:16048344:16048345:+_ENSG00000023734_ENST00000419869|hu_hu|hu_hu_hu_mus_True|18_78 (ssRNA)
RNA: B4 RNA with U57C, A135G
B10: chr7:125984895:125984896:+_ENSMUSG00000030982_ENSMUST00000106553|mus_mus|motif|central (ssRNA)
RNA: GGGAGUUCUACAGUCCGACGAUCGUAGAAGGCAAGAGCUUAAAACCAAUCUGUAUAAAAGUAAAAAUAACAAAAACUUCGGAAUUCCAGGAAGAGUUAAUGGCAGCCAAGCAGAUCUUCCAGGAUGUGGCACUGGGACUCCCGCAACAGAGGAUUGAGCAUCA
B11: 74654529_74654649_2250_CDS_ENSG00000113161_ENST00000287936|human|control|control (ssRNA)
RNA: GGGAGUUCUACAGUCCGACGAUCUCUGACAACCUUGGCUGGAAUGACAGCUUCACAAACAACAGAUUUUCCUCUUCCCUCUAUCCAAUUUAUAGCAGCAGGUUUCUUGUCAGUACAAUAGUUACCACUAACGGCUAGAAUCUGCAACAGAGGAUUGAGCAUCA
B12: chr22:19452774:19452775:-_ENSG00000070010_ENST00000399523|hu_hu|hu_hu_hu_mus_False|18_88 (ssRNA)
RNA: GGGAGUUCUACAGUCCGACGAUCCUUCUCAUUGUAGUUGAUAGCAAUCACAUCCCCAGUCGUCAGACAGGCGAAGUUUCUCAAUGCAUUUUCUAAUACCGCUUUAGGGUUGGUAAUGUCCAGGAAGUCUGGGCUCUGAGGCUGCAACAGAGGAUUGAGCAUCA
B13: chrX:100667754:100667755:+_ENSG00000126945_ENST00000316594|hu_hu|FALSE|FALSE (ssRNA)
RNA: GGGAGUUCUACAGUCCGACGAUCUCCGUAUCUAUGAUCAGACAUUCCUGAAAAACAGUAAUUGAGGUCUCUUCCAAAUCUAUCAGACCCAAAGCCAUAUCCAUCAUUAUAGCCACCAUAGUCAUCAUAGCCUCCAUACCCUCCCAACAGAGGAUUGAGCAUCA
B14: 31508769_31511148_1743_CDS_ENSG00000113360_ENST00000513349|human|control|control (ssRNA)
RNA: GGGAGUUCUACAGUCCGACGAUCAGGGUGGGCCUUUUUGCGUUUGAUUUCUGCAAUAACGUCAAAAACUUCAGAGUCUGAGCUGCUAGAACAGGUGCUGUCCUCAUCAGACUCACACUCGGAUUCACUGGAACUCUCUAAAUCCAACAGAGGAUUGAGCAUCA
B15: 95941554_95941674_2216_3pUTR_ENSG00000164938_ENST00000448464|human|control|control (ssRNA)
RNA: GGGAGUUCUACAGUCCGACGAUCGCCAGAGUGGUUAAAGAUUUUGCCUGAAGUUAAAACAAAAAAUGAAAAGUCACUUGGACUGCAGGGAAGAAUACUUACAAUACAAGGCAAUUAAAAAAAAAAAAAGAAAAAAGUUGAGCCCAACAGAGGAUUGAGCAUCA
B16: chr17:65740002:65740003:+_ENSG00000130935_ENST00000581375|hu_hu|hu_hu_hu_mus_False|48_58 (ssRNA)
RNA: GGGAGUUCUACAGUCCGACGAUCAACAAAUCUUUCUUCCCUGGACGAACAGGAAGAUUCAUAUUAAAAAAAAUAUAUGUCUAUGAAGGAGAAUUGAGUGGCCACACCUUUACUCCCAGCACUUUGGGAGGUGGAUCUCUGAGUCAACAGAGGAUUGAGCAUCA
B17: chr3:127788656:127788657:+_ENSG00000058262_ENST00000243253|hu_hu|motif|central (ssRNA)
RNA: GGGAGUUCUACAGUCCGACGAUCCACUUUCACAGUUCUUUUUGCCAGUGCCAGGAUAAAAAGCAAAAUUUUAAAUUGGAAAAUGUCGGGCACUUUACACAGUGGAAUGAAAGAAUACGAAAUUCAAAAACAUUAUUAAAAGUCCAACAGAGGAUUGAGCAUCA
B18: chr16:94664382:94664383:+_ENSMUSG00000040785_ENSMUST00000117648|mus_hu|motif|central (ssRNA)
RNA: GGGAGUUCUACAGUCCGACGAUCAAAAGCUGGUGCUGAAGAUGAAUCUGACACUGGUUUAGACUUUACAUCUGGUUUAAAUUCCCGGGCAGCUGGAUUCAGUUGUAGUUUAACUCGUACAUACUCCCCUGCUUUUGAAAUUUCCAACAGAGGAUUGAGCAUCA
B19: chr3:127788656:127788657:+_ENSG00000058262_ENST00000243253|hu_mus|motif|central (ssRNA)
RNA: GGGAGUUCUACAGUCCGACGAUCAAUUCACUUCUACUGGUUUUUUGCCAAUGCCAGAAAAAGCAAAAUUUCAAAUUGGAAAUUUCCGGGCACUUUACACAGUGGAAUGAAAAGAUAUGAAAUUUUAAAAAAAAUUAAAAAAAACAACAGAGGAUUGAGCAUCA
B20: chr3:154749246:154749247:-_ENSMUSG00000053870_ENSMUST00000066568|mus_hu|FALSE|FALSE (ssRNA)
RNA: GGGAGUUCUACAGUCCGACGAUCGCCAUUUUUAUUAUUAAAAAUAGAAUUACAGUUGAGGAGAGAAGUGCCAGUGAAUACUUAGAACUUCACUGGACCAAAAGCCUCAAAAAAGAUGGAAAAAUUCCAAAGGUAUGCUUAGAACAACAGAGGAUUGAGCAUCA
B21: chr1:163112212:163112213:-_ENSG00000143248_ENST00000313961|hu_hu|hu_hu_hu_mus_False|48_48 (ssRNA)
RNA: GGGAGUUCUACAGUCCGACGAUCUUUUAUUAUCAGUAAGAGUGAGUUACAUACUAGGCAAAGUAUUGGAUACAAUAAUCAGGAAACAAACACAAUUGGUCCAGAAUUUAAAACUUUAUGAGCGAAGUGCUGGCACAGGACUUACAACAGAGGAUUGAGCAUCA
B22: 140276459_140277056_1559_CDS_ENSMUSG00000040945_ENSMUST00000038893|mouse|control|control (ssRNA)
RNA: GGGAGUUCUACAGUCCGACGAUCGUCUCGCGCUAUCACCAAGGAGUGUGAAUAGCCCAUGGCCACCUGUUCGGAGAAGAUGCCAUCCAGAGUCUUCACCUCCUGGGCCGCAGUAGAAGACUUGGGCUUGUGGUCCCCAUACCCCAACAGAGGAUUGAGCAUCA

target: T1, UNK ZnF1-3; experiment: nsRBNS (natural sequence RNA bind-n-seq); RBNS binding buffer (assumed for nsRBNS): 25 mM Tris pH 7.5, 150 mM KCl, 3 mM MgCl2, 0.01% Triton X-100, 500 ug/ml BSA, 20 U/ml SUPERase-In, 4 C; UNK is unkempt and MSI1 is Musashi-1; names of the RNAs are library labels; protein concentration not given here; high values mean tight binding

Row | Binder | binding signal
1 | B1 | 0.656 enrichment R
2 | B2 | 1.02 enrichment R
3 | B3 | 1.64 enrichment R
4 | B4 | 0.71 enrichment R
5 | B5 | 4.87 enrichment R
6 | B6 | 2.62 enrichment R
7 | B7 | 7.05 enrichment R
8 | B8 | 1.07 enrichment R
9 | B9 | 0.91 enrichment R
10 | B10 | 3.93 enrichment R
11 | B11 | 1.16 enrichment R
12 | B12 | 0.83 enrichment R
13 | B13 | 1.11 enrichment R
14 | B14 | 0.49 enrichment R
15 | B15 | 12.6 enrichment R
16 | B16 | 1.64 enrichment R
17 | B17 | 4.09 enrichment R
18 | B18 | 1.16 enrichment R
19 | B19 | 6.28 enrichment R
20 | B20 | 2.22 enrichment R
21 | B21 | 1.39 enrichment R
22 | B22 | 0.829 enrichment R
